In all, about 8,300 sequences were measured (“log2 fold change of degron read counts, EGFP-low vs EGFP+ sorted cells (limma voom), compound-induced degradation”: median about -1.1, highest 2% from about 3.2 on). Shown is part of a subset that was picked to be rich in the highest values.
B1: 46F_47D_49N_50V_52G_53A_54M_55F_67L_, Q9UKT9 (peptide)
chain: FDCNVCGAMFTQKGNLLRHIKL
B2: 46F_47E_49P_50Q_52G_53A_54K_55F_67L_, Q9UKT9 (peptide)
chain: FECPQCGAKFTQKGNLLRHIKL
B3: 46F_47W_49D_50I_52G_53A_54L_55F_67L_, Q9UKT9 (peptide)
chain: FWCDICGALFTQKGNLLRHIKL
B4: 46F_47N_49P_50I_52G_53A_54G_55F_67L_, Q9UKT9 (peptide)
chain: FNCPICGAGFTQKGNLLRHIKL
B5: 46L_47V_49E_50I_52G_53F_54F_55C_67L_, Q9UKT9 (peptide)
chain: LVCEICGFFCTQKGNLLRHIKL
B6: 46F_47I_49P_50I_52G_53A_54C_55F_67L_, Q9UKT9 (peptide)
chain: FICPICGACFTQKGNLLRHIKL
B7: 46F_47W_49P_50I_52G_53A_54C_55F_67L_, Q9UKT9 (peptide)
chain: FWCPICGACFTQKGNLLRHIKL
B8: 46F_47V_49P_50I_52G_53A_54C_55F_67L_, Q9UKT9 (peptide)
chain: FVCPICGACFTQKGNLLRHIKL
B9: 46F_47M_49P_50I_52G_53A_54C_55F_67L_, Q9UKT9 (peptide)
chain: FMCPICGACFTQKGNLLRHIKL
B10: 46F_47Q_49P_50I_52G_53A_54C_55F_67L_, Q9UKT9 (peptide)
chain: FQCPICGACFTQKGNLLRHIKL
B11: 46F_47A_49P_50I_52G_53A_54C_55F_67L_, Q9UKT9 (peptide)
chain: FACPICGACFTQKGNLLRHIKL
B12: 46F_47C_49P_50I_52G_53A_54C_55F_67L_, Q9UKT9 (peptide)
chain: FCCPICGACFTQKGNLLRHIKL
B13: 46F_47Y_49P_50I_52G_53A_54C_55F_67L_, Q9UKT9 (peptide)
chain: FYCPICGACFTQKGNLLRHIKL
B14: 46F_47D_49P_50I_52G_53A_54C_55F_67L_, Q9UKT9 (peptide)
chain: FDCPICGACFTQKGNLLRHIKL
B15: 46F_47N_49P_50I_52G_53A_54C_55F_67L_, Q9UKT9 (peptide)
chain: FNCPICGACFTQKGNLLRHIKL
B16: 46F_47L_49P_50I_52G_53A_54C_55F_67L_, Q9UKT9 (peptide)
chain: FLCPICGACFTQKGNLLRHIKL
B17: 46F_47S_49P_50I_52G_53A_54C_55F_67L_, Q9UKT9 (peptide)
chain: FSCPICGACFTQKGNLLRHIKL

Biological target: T1, CRBN, Q96SW2
T1 chain: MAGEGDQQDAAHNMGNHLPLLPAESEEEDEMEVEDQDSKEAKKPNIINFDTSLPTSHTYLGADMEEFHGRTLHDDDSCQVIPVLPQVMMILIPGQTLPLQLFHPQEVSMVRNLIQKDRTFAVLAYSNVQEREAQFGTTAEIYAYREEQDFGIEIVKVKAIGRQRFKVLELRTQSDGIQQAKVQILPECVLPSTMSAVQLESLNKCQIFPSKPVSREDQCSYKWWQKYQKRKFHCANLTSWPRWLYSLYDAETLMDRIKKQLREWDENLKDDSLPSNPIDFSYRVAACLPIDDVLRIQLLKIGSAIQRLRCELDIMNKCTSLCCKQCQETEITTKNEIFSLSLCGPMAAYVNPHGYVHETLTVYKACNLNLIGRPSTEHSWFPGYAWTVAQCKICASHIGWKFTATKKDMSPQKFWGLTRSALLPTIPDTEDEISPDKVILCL
Test: log2 fold change of degron read counts, EGFP-low vs EGFP+ sorted cells (limma voom), compound-induced degradation; higher = more compound-induced degradation of the degron-EGFP fusion; degrons are variants of IKZF1/3 zinc finger 2; compound dose not given here
Details: Jurkat, 18 h
Procedure: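 Pooled library of 8380 IKZF3 ZF2 degron mutants (positions 146-167 varied within the IKZF3 130-189 degron; only the varied core is printed, flanks not printed) fused to EGFP with IRES-mCherry, lentivirally expressed in Jurkat cells. mCherry+ cells were treated with one IMiD compound for 18 h (dose not stated) and FACS-sorted into EGFP-low and EGFP+ populations. Degron sequences were counted by NGS, and log2FC (EGFP-low vs EGFP+) was estimated by limma voom over 3 biological replicates.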

[1] = compound: compound 19 (5-tert-butyl-thalidomide)
[2] = compound: compound 22 (5-morpholino-thalidomide)
[3] = compound: compound 33 (diphenyl IMiD analogue)
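Further: pooled lentiviral library of zinc finger degron-EGFP fusions in mCherry-positive Jurkat cells, FACS-sorted after compound exposure, with degron abundance counted by next-generation sequencing.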

Sequence	log2 fold change of degron read counts [1]	log2 fold change of degron read counts [2]	log2 fold change of degron read counts [3]	log2 fold change of degron read counts (compound: thalidomide)
B1	-2.41	-2.06	-1.24	-0.963
B2	-1.95	-2.7	-2.13	0.127
B3	2.43	2.23	0.921	-1.11
B4	2.9	0.718	0.577	0.35
B5	0.178	0.388	0.876	1.42
B6	-0.628	2.02	1.94	2.17
B7	3.58	3.31	2.4	1.46
B8	0.0061	2.13	2.08	2.38
B9	-0.174	0.429	2.49	1.41
B10	0.828	3.06	2.53	3.77
B11	3.48	2.09	1.78	1.06
B12	2.52	2.23	2.82	2.11
B13	3.5	3.63	2.59	1.59
B14	1.96	0.401	2.22	2.13
B15	2.34	1.06	1.37	0.843
B16	0.664	-0.175	1.79	1.62
B17	2.84	2.22	2.64	1.47
